Results filed as inconclusive are left out. The source made the active and inactive calls. Unless noted, the call rests on the fitted dose curve.
Columns and labels:
[1] = Nuclear factor erythroid 2-related factor 2/antioxidant responsive element (Nrf2/ARE) small molecule agonists: qHTS cell viability counter screen in human keratinocytes (AID 1919968; active means well fitted curve in the direction sought with a large enough effect in the repeat runs; an effect the other way counts as inactive or inconclusive; further: nearly all actives have a fitted effect of over 55% in size)
Summary of the method: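 KeratinoSens cells (HaCaT keratinocytes stably carrying an ARE-luciferase reporter) were seeded at 1,500 cells/well and rested 5 h at 37 C/5% CO2. They were then exposed to compounds in DMSO for 23 h. Viability was read by CellTiter-Fluor fluorescence after 1 h.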

[2] = Nuclear factor erythroid 2-related factor 2/antioxidant responsive element (Nrf2/ARE) small molecule agonists: luciferase reporter gene qHTS assay in human keratinocytes (AID 1919969); further: nearly all actives have a fitted effect of over 35% in size
[3] = biological target: Gonadotropin-releasing hormone receptor (Homo sapiens) (UniProt P30968); assay: Human gonadotropin-releasing hormone receptor (GnRHR) small molecule agonists, calcium flux assay in GnRHR-HEK293 cells (AID 1920063); further: nearly all actives have a fitted effect of over 35% in size
Sequence of Gonadotropin-releasing hormone receptor (Homo sapiens) (P30968 whole entry, looked up): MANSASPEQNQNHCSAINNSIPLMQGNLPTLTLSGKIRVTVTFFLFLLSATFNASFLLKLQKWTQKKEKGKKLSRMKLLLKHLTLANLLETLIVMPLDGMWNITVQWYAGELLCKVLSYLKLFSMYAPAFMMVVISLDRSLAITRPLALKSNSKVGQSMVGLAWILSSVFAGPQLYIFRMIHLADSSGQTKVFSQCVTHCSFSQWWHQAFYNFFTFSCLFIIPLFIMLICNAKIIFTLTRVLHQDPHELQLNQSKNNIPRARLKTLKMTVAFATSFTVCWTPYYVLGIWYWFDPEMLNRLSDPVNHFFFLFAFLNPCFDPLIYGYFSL
Summary of the method: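 HEK293 cells stably expressing human GnRHR were plated 18 h at 37 °C, loaded with calcium dye 1 h at 37 °C, then given compound in agonist mode; fluorescence (Ex/Em 480/540) read kinetically for 3 min at 1 s intervals.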

[4] = biological target: KiSS-1 receptor (Homo sapiens) (UniProt Q969F8); assay: Human kisspeptin (KISS1R) small molecule agonists, calcium flux assay in KISS1R-HEK293 cells (AID 1920064; active means well fitted curve in the direction sought with a large enough effect in the repeat runs; an effect the other way counts as inactive or inconclusive)
Sequence of KiSS-1 receptor (Homo sapiens) (Q969F8 whole entry, looked up): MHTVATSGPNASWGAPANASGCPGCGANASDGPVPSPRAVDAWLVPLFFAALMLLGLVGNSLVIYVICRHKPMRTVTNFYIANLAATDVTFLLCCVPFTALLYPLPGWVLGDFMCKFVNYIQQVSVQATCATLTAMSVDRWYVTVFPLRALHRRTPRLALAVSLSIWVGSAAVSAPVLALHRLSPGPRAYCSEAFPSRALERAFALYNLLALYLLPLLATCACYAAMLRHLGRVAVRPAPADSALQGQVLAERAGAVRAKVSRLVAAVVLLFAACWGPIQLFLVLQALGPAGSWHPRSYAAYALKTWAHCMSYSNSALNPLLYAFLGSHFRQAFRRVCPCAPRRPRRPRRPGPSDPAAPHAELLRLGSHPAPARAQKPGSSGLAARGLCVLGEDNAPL
Summary of the method: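 HEK293 cells stably expressing human KISS1R were plated 18 h at 37 °C, loaded with calcium dye for 1 h at 37 °C, then given compound by pin tool. Fluorescence (Ex/Em 480/540) was read kinetically for 3 min.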

[5] = p53 small molecule agonists, cell-based qHTS assay with human liver microsomes (AID 1963577);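 further: p53 response element beta-lactamase reporter cells with liver microsomes plus NADPH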
Summary of the method: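 16 h, 37 C exposure of p53RE-bla cells to compounds with human liver microsomes and NADPH (0.5 mg/mL final each); detection via LiveBLAzer mixture, 2 h dark at room temperature.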

[6] = p53 small molecule agonists, cell-based qHTS assay with rat liver microsomes (AID 1963578)
Summary of the method: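 With rat liver microsomes and NADPH present (0.5 mg/mL final each), p53RE-bla cells are treated with compound for 16 h at 37 C. LiveBLAzer detection mixture is then applied for 2 h at room temperature in the dark.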

[7] = p53 small molecule agonists, cell-based qHTS assay with human liver microsomes: qHTS cell viability counter screen (AID 1963579); further: nearly all actives have a fitted effect of over 45% in size
Summary of the method: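 In this multiplexed counter screen, the reporter plates were subsequently treated with CellTiter-Glo so that cell viability, reflected by luminescence, could be recorded for p53RE-bla cells dosed 16 h with compounds under microsomal activation (HLM and NADPH).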

[8] = p53 small molecule agonists, cell-based qHTS assay: qHTS cell viability counter screen (AID 1963581); further: nearly all actives have a fitted effect of over 45% in size
Summary of the method: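 p53RE-bla HCT-116 cells were exposed to compounds for 16 h at 37 C; after the beta-lactamase FRET read in the same wells, CellTiter-Glo was added and luminescence (intracellular ATP) read after 30 min at room temperature.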

[9] = p53 small molecule agonists, cell-based qHTS assay (AID 1963582; active means well fitted activation curve with a large enough effect in the signal ratio in the repeat runs, not every such curve was filed as active; the % refers to the signal ratio)
Summary of the method: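 p53RE-bla beta-lactamase reporter cells rested 5 h at 37 C/5% CO2, then received compounds in DMSO by pin transfer and were incubated 16 h at 37 C. LiveBLAzer B/G FRET substrate was loaded for 2 h at room temperature before fluorescence reading.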

[10] = biological target: 5-hydroxytryptamine receptor 2A (Homo sapiens) (UniProt P28223); assay: 5-hydroxytryptamine receptor 2A (HTR2A) small molecule antagonists, cell-based qHTS assay (AID 1963586); further: nearly all actives have a fitted effect of over 45% in size
Sequence of 5-hydroxytryptamine receptor 2A (Homo sapiens) (P28223 whole entry, looked up): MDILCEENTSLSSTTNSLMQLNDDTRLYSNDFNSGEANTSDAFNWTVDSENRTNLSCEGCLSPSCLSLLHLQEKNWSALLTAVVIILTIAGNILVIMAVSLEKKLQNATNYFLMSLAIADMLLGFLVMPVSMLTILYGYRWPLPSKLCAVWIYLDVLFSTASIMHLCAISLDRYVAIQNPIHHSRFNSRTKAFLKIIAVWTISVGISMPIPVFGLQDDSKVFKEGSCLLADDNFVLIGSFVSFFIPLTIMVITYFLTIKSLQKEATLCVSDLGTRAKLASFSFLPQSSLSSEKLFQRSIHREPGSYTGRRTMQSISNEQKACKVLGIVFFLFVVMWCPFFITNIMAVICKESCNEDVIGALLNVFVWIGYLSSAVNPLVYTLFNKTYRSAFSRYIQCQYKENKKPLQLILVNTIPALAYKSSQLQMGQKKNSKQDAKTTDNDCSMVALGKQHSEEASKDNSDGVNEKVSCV
Summary of the method: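 Antagonist-mode intracellular calcium assay: DOI (4 nM) added after 5 min compound pre-incubation at room temperature to dye-loaded HTR2A-CHO cells. Fluorescence followed for 3 min, sampled every second.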

[11] = biological target: 5-hydroxytryptamine receptor 2A (Homo sapiens) (UniProt P28223); assay: 5-hydroxytryptamine receptor 2A (HTR2A) small molecule agonists, cell-based qHTS assay (AID 1963587); further: nearly all actives have a fitted effect of over 30% in size
Summary of the method: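 HTR2A-CHO cells, plated 18 h at 37 C/5% CO2, dye-loaded 1 h at 37 C; compounds in DMSO added by pin tool (agonist mode). Intracellular calcium flux read as kinetic fluorescence on FDSS over 2 min at 1 s intervals.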

[12] = biological target: Muscarinic acetylcholine receptor M1 (Homo sapiens) (UniProt P11229); assay: Cholinergic receptor muscarinic 1 (CHRM1) small molecule antagonists, cell-based qHTS assay (AID 1963588); further: nearly all actives have a fitted effect of over 40% in size
Sequence of Muscarinic acetylcholine receptor M1 (Homo sapiens) (P11229 whole entry, looked up): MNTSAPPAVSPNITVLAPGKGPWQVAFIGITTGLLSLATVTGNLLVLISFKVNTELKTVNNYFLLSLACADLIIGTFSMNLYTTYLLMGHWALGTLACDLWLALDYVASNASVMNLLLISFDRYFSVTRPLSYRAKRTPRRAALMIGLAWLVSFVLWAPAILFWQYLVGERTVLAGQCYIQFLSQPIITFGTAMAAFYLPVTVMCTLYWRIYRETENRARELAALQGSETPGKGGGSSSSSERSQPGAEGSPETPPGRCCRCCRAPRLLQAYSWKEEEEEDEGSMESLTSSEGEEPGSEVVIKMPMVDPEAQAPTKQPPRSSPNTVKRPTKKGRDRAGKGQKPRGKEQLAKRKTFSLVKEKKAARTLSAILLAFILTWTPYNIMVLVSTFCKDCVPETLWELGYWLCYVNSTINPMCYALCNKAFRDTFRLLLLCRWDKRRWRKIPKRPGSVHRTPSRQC
Summary of the method: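 CHRM1-CHO calcium-flux assay, antagonist mode. Cells were seeded 18 h, dye-loaded 1 h at 37 C and given compound for 5 min at RT, then acetylcholine was added at 50nM. FDSS fluorescence was read 3 min; 15 concentrations, three runs.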

[13] = biological target: Muscarinic acetylcholine receptor M1 (Homo sapiens) (UniProt P11229); assay: Cholinergic receptor muscarinic 1 (CHRM1) small molecule agonists, cell-based qHTS assay (AID 1963589); further: nearly all actives have a fitted effect of over 35% in size
Summary of the method: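 CHO cells stably expressing human CHRM1, seeded 18 h at 37 C/5% CO2, dye-loaded 1 h at 37 C, then given compound in agonist mode; intracellular calcium fluorescence read kinetically at 1 s intervals. Fifteen concentrations, three independent runs.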

[14] = cAMP Responsive Elements (CRE) small molecule agonists, cell-based qHTS assay (AID 1963590)
Summary of the method: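 CRE-bla HEK 293T cells in DMEM with 10% dialyzed FBS, NEAA, pyruvate and 25 mM HEPES were plated 18 h at 37 C/5% CO2, then exposed to compounds in DMSO for 3 h before LiveBLAzer B/G FRET substrate addition.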

[15] = biological target: D(2) dopamine receptor (Homo sapiens) (UniProt P14416); assay: Dopamine D2 receptor (DRD2) small molecule agonists, cell-based qHTS assay (AID 1963594); further: nearly all actives have a fitted effect of over 35% in size
Sequence of D(2) dopamine receptor (Homo sapiens) (P14416 whole entry, looked up): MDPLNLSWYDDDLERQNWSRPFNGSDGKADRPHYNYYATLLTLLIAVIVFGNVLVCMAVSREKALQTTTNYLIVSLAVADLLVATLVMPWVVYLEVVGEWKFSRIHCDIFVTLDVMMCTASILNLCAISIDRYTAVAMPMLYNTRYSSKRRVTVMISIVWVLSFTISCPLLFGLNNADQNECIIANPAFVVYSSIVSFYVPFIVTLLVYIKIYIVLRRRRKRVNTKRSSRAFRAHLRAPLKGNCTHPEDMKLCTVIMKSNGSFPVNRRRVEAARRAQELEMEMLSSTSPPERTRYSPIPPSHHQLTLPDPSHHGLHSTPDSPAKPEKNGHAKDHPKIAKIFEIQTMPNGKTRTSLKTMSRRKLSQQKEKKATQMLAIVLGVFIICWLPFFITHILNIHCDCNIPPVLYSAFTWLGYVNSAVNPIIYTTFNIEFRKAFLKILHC
Summary of the method: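 HEK293 cells stably expressing DRD2 were cultured 24 h at 37 C, then given Ro20-1724 (0.1 mM final) and compounds for 10 min at room temperature. NKH477 (200nM) was then added for 30 min. cAMP was read by HTRF.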

[16] = biological target: D(2) dopamine receptor (Homo sapiens) (UniProt P14416); assay: Dopamine D2 receptor (DRD2) small molecule antagonists, cell-based qHTS assay (AID 1963595; active means well fitted inhibition curve with a large enough effect in the signal ratio in the repeat runs, with a control signal flat; the % refers to the signal ratio)
Summary of the method: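 Antagonist mode in DRD2-HEK293 cells: after compound addition with 0.1 mM Ro20-1724, cells received quinpirole (12 nM) and NKH477 (200 nM) for 30 min at room temperature; HTRF cAMP read after 1 h detection.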

[17] = p53 small molecule agonists, cell-based qHTS assay with rat liver microsomes: qHTS cell viability counter screen (AID 1963580); further: nearly all actives have a fitted effect of over 45% in size
Summary of the method: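 p53RE-bla HCT-116 cells (4,000/well) rested 5 h at 37 C, then given Tox21 compounds in DMSO with rat liver microsomes (0.5 mg/mL final) plus NADPH (0.5 mg/mL final) for 16 h at 37 C. Viability read by CellTiter-Glo luminescence after 30 min at room temperature.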

[18] = cAMP Responsive Elements (CRE) small molecule antagonists, cell-based qHTS assay (AID 1963591; active means well fitted inhibition curve with a large enough effect in the signal ratio in the repeat runs, not every such curve was filed as active; the % refers to the signal ratio)
Summary of the method: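 CRE-bla HEK293T cells were plated 18 h at 37 °C/5% CO2, pinned with compound in DMSO, then stimulated with NKH477 at 0.25 uM final for 3 h. LiveBLAzer B/G FRET substrate was added and plates incubated 2 h at room temperature.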

[19] = biological target: Beta-2 adrenergic receptor (Homo sapiens) (UniProt P07550); assay: Adrenergic beta2 receptor (ADRB2) small molecule antagonists, cell-based qHTS assay (AID 1963592); further: series mostly up to about 92 µM; nearly all actives have a fitted effect of over 50% in size
Sequence of Beta-2 adrenergic receptor (Homo sapiens) (P07550 whole entry, looked up): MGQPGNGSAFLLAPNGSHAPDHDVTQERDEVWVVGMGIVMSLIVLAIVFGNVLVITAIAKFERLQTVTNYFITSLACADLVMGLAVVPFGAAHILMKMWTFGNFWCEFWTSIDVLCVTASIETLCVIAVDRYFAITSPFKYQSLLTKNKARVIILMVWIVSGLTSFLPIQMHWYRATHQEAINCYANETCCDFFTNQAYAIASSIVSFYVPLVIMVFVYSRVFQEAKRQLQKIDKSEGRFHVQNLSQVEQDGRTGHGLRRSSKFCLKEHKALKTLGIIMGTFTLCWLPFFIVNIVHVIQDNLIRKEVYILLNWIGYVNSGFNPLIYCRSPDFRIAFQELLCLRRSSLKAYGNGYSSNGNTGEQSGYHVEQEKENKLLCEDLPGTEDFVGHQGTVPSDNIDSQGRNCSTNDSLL
Summary of the method: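 Cells (CHO, stable ADRB2 overexpression) incubated 18-20hr at 37C; compounds added from DMSO; agonist mix (1nM isoproterenol, 100uM IBMX, 25uM Ro-20-1724) added; 0.5hr RT; d2-cAMP and anti-cAMP-cryptate added; 1hr RT; 665/615 nm read.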

[20] = G protein-coupled receptor (GPCR) small molecule agonists, calcium flux assay: HEK293 wild type cell line counter screen (AID 1920065)
Summary of the method: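 Cells were plated and cultured 18 h at 37 C/5% CO2, then loaded with calcium dye for 1 h at 37 C. Compounds in DMSO were pin-transferred in agonist mode, and fluorescence (Ex/Em 480/540) was read kinetically for 3 min at 1 s intervals.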
On the % scale 0 is the no-effect control and ±100 the full control effect.

N#CCCSCCC#N
inactive: Potency [1] | Potency [2] | Potency [3] | Potency [4] | Potency [5] | Potency [6] | Potency [7] | Potency [8] | Potency [9] | Potency [10] | Potency [11] | Potency [12] | Potency [13] | Potency [14] | Potency [15] | Potency [16]

CCC(CC)(CNC(=O)CCCO)c1cccc(OC)c1
inactive: Potency [1] | Potency [2] | Potency [3] | Potency [4] | Potency [5] | Potency [6] | Potency [17] | Potency [8] | Potency [9] | Potency [10] | Potency [11] | Potency [14] | Potency [18] | Potency [19] | Potency [15] | Potency [16]

NCC(CC(=O)O)c1ccc(Cl)cc1 (stereo unspecified)
inactive: activity change, negative = cytotoxicity [1] 20.7% [at 0.349 µM] | activity, positive = activation [2] 2.43% [at 0.349 µM] | activity change [3] -1.11% [at 0.217 µM, active compounds read high] | activation [4] -1.08% [at 0.29 µM] | activity change, negative = cytotoxicity [7] -3.85% [at 0.249 µM] | activity change, negative = cytotoxicity [8] -8.51% [at 0.249 µM] | activation [14] -1.8% [at 0.349 µM] | activity change, negative = inhibition [18] -4.66% [at 0.349 µM] | activity change, negative = inhibition [19] 2.66% [at 0.349 µM] | activation [15] 0.37% [at 0.349 µM] | activity change, negative = inhibition [16] 1.84% [at 0.348 µM]

CCOC(=O)c1cn2nc(OP(=S)(OCC)OCC)cc2nc1C
inactive: Potency [1] | Potency [2] | Potency [3] | Potency [4] | Potency [7] | Potency [8] | Potency [9] | Potency [10] | Potency [11] | Potency [13] | Potency [19] | Potency [15] | Potency [16]

BrCBr
inactive: Potency [1] | Potency [2] | Potency [3] | Potency [20] | Potency [5] | Potency [6] | Potency [7] | Potency [17] | Potency [8] | Potency [9] | Potency [10] | Potency [11] | Potency [12] | Potency [13] | Potency [14] | Potency [18] | Potency [19] | Potency [16]

CCC1COC(Cn2cncn2)(c2ccc(Cl)cc2Cl)O1 (stereo unspecified)
inactive: Potency [1] | Potency [2] | Potency [3] | Potency [4] | Potency [6] | Potency [7] | Potency [17] | Potency [8] | Potency [9] | Potency [10] | Potency [11] | Potency [12] | Potency [13] | Potency [15] | Potency [16]

Cn1c(CCCC(=O)O)nc2cc(N(CCCl)CCCl)ccc21
inactive: Potency [1] | Potency [2] | Potency [3] | Potency [20] | Potency [5] | Potency [6] | Potency [7] | Potency [17] | Potency [8] | Potency [9] | Potency [10] | Potency [12] | Potency [13] | Potency [14] | Potency [15] | Potency [16]

CNC(=O)Oc1cc(C)c(N(C)C)c(C)c1
inactive: Potency [1] | Potency [2] | Potency [3] | Potency [4] | Potency [7] | Potency [8] | Potency [9] | Potency [10] | Potency [11] | Potency [12] | Potency [13] | Potency [14] | Potency [18] | Potency [19] | Potency [15] | Potency [16]
